This excerpt belongs to a sample that is enriched for hits.
CD40 NFkB inh – CD40 pathway inhibition in BL2 cells; BL2 NF-kB luciferase reporter, CD40L-induced, 4 h; inhibition, % at 10 µM; actives 0.94% (n = 83,000);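 active means mean inhibition of at least 50% with a set share of replicates also reaching that level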;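 further: 0% = neutral control wells and 100% = IKK inhibitor VII at 50 µM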
Numbers without * were called inactive; [ ] = remark or other dose.

SMILES	CD40 NFkB inh
O=C(NCC[C@@H]1CC[C@@H](NS(=O)(=O)c2cccc(F)c2)[C@@H](CO)O1)C1CCCC1	-8
CN1C(=O)CSc2ccc(NC(=O)N3CCc4ccccc43)cc21	-118
COc1ccc(-c2ccc([C@H]3[C@@H](CO)N(C(=O)C4CCC4)[C@H]3C#N)cc2)cc1	4
CC(=O)N(C)C[C@@H]1Oc2c(NC(=O)NC(C)C)cccc2C(=O)N(C)C[C@@H]1C	-30
C[C@H]1CN([C@@H](C)CO)C(=O)c2c(c3ccccc3n2C)-c2ccccc2CO[C@@H]1CN(C)S(=O)(=O)c1cccc(F)c1	5
CNC[C@@H]1Oc2c(NS(=O)(=O)c3ccc(OC)cc3)cccc2C(=O)N([C@@H](C)CO)C[C@H]1C	-5
O=C(Cc1cccc2ccccc12)NC1CCCCCC1	-14
Cc1cc(C(=O)COC(=O)c2ccc(Br)o2)c(C)n1Cc1ccco1	-17
C[n+]1c2n(c3ccccc31)N=C(c1ccccc1)CS2	15
Cc1ccc2c(=O)c3ccccc3n(CCCN)c2c1C	79*[25 µM]
Nc1nc(=O)c2ccccc2s1	51*
C[C@H]1CN([C@@H](C)CO)C(=O)c2ccccc2-c2ccccc2CO[C@@H]1CN(C)S(C)(=O)=O	-26[25 µM]
CNC[C@@H]1Oc2ccccc2C(=O)N(C)C[C@H]1C	-6
CCC(=O)N1[C@@H]2c3ccc(-c4ccccc4F)c(=O)n3C[C@H]1[C@H](CO)[C@H]2C(=O)NC1CCCC1	-5
CC[n+]1c(C)sc2cc(C)ccc21	56*
CS(=O)(=O)N1[C@@H]2CN(CC(F)(F)F)C[C@H]1C2c1ccccc1 (some centres not stated)	-2
C[C@H](CO)N1C[C@H](C)[C@H](CN(C)C(=O)Nc2cccc(C(F)(F)F)c2)OCc2ccccc2-c2c(n(C)c3ccccc23)C1=O	37[25 µM]
O=C1CCCn2cc(nn2)COC[C@H](Cc2ccccc2)N1	-2
CCOc1ccc(/C=C/C(=O)N(CC)CC(=O)Nc2c(F)cccc2F)cc1OC	5
O=C(Nc1ccc(F)cc1)c1nn(-c2ccccc2)c(=O)cc1Cl	85*
C/C=C/c1ccc(C2[C@H]3CNC[C@@H]2N3C(=O)Nc2ccc3c(c2)OCO3)cc1 (some centres not stated)	-9[25 µM]
Cc1cc(C(=O)Nc2c(C)n(C)n(-c3ccccc3)c2=O)c(C)o1	5
O=C(C1CCCC1)N1C[C@@H]2N[C@H](C1)C2c1ccc(-c2cccc(F)c2)cc1 (some centres not stated)	8
COC(=O)C1=C(C)NC(C)=C(C(=O)OCCCN2CCC(c3ccccc3)(c3ccccc3)CC2)[C@H]1c1cccc([N+](=O)[O-])c1	61*[25 µM]
COc1ccc(C(=O)/C=C/C(=O)N(CC(=O)NCCC(C)C)Cc2cccs2)c(O)c1	90*
SMILES	CD40 NFkB inh
OCCN1CCN(CCCN2c3ccccc3Sc3ccc(Cl)cc32)CC1	-78
CO[C@H]1CN(C)C(=O)c2cc(NC(=O)C3CCC3)ccc2OC[C@@H](C)N(Cc2nccs2)C[C@H]1C	-6
C[C@H]1CN(C)C(=O)c2cccc(N(S(C)(=O)=O)S(C)(=O)=O)c2O[C@H]1CN(C)C(=O)OC(C)(C)C	5
O=C(c1ccccc1)N1CC[C@@H]2[C@@H](CO)Nc3ccc(C#Cc4cccnc4)cc3[C@@H]21	-4
CSc1ccc2c(c1)N(CCC1CCCCN1C)c1ccccc1S2 (configuration not stated)	74*
COCC(=O)N1C[C@H]2[C@@H](c3ccccc31)[C@H](CO)N2C(=O)C1CCCC1	8[25 µM]
N#C[C@@H]1[C@H](c2ccc(C#CC3CCCC3)cc2)[C@H](CO)N1C(=O)Nc1ccc(F)cc1	0
O=C(CC1CC1)N1CC(=O)N2[C@H](CO)[C@@H](c3ccc(/C=C/c4ccccc4)cc3)[C@H]2C1	22[25 µM]
CC(C)NC(=O)N1[C@H](CO)[C@@H](c2ccc(C#CC3CCCCC3)cc2)[C@@H]1C#N	19
COc1ccc(NC(=O)N2C[C@@H]3N[C@H](C2)C3c2ccc(-c3cccc(F)c3)cc2)cc1 (some centres not stated)	-5[25 µM]
CCN(CC(=O)Nc1c(F)cccc1F)C(=O)/C=C/c1ccc2ccccc2n1	-9
C[C@@H]1CN([C@H](C)CO)C(=O)c2ccccc2-c2ccccc2CO[C@@H]1CN(C)C(=O)C1CC1	-14
COc1ccc2cc3c(N)nn(C(=O)Cc4c[nH]c5ccccc45)c3nc2c1	77*
COc1ccc(CNC(=O)c2noc3c2CCCCC3)cc1	-55
COc1cccc(CN2C[C@@H]3N[C@H](C2)C3c2ccc(-c3ccncc3)cc2)c1 (some centres not stated)	2[25 µM]
CN1c2ccc(C#Cc3cccnc3)cc2[C@@H]2[C@@H](CCN2C(=O)C2CC2)[C@H]1CO	-10
